Assay outcomes from PubChem.
Most compounds without a hit are left out; they make up all but 5.1% or so of the library.
NR3A LBD binder – binders of NR3A ligand-binding domain, primary screen, biophysical, differential scanning fluorimetry, uHTS | Glutamate receptor ionotropic, NMDA 3A (GRIN3A) ligand-binding domain | NR3A LBD differential scanning fluorimetry, Tm shift; 0% = protein alone, 100% = glycine-bound protein | Tm shift relative to glycine control, % at 25 µM | 340,000 tested, 2.5% active;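 active means melting temperature shift of at least 10% of the positive control shift, at one fixed dose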
ANO1 block – TMEM16A chloride channel inhibitors, primary screen, cell-based, HTS; HEK293 TMEM16A/YFP iodide influx fluorescence, ionomycin; normalized B-score (activity score, 25-100; higher = stronger inhibition) at 10 µM; 310,000 tested, 1.2% active; AID 588511, 2011; Anoctamin-1 (Mus musculus), Q8BHY3;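 active means ratio plate-corrected score three or more library SD toward inhibition, starting fluorescence score within five deviations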;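 further: score derived from kinetic fluorescence span divided by baseline fluorescence per well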
Target sequence (Q8BHY3 whole entry, looked up): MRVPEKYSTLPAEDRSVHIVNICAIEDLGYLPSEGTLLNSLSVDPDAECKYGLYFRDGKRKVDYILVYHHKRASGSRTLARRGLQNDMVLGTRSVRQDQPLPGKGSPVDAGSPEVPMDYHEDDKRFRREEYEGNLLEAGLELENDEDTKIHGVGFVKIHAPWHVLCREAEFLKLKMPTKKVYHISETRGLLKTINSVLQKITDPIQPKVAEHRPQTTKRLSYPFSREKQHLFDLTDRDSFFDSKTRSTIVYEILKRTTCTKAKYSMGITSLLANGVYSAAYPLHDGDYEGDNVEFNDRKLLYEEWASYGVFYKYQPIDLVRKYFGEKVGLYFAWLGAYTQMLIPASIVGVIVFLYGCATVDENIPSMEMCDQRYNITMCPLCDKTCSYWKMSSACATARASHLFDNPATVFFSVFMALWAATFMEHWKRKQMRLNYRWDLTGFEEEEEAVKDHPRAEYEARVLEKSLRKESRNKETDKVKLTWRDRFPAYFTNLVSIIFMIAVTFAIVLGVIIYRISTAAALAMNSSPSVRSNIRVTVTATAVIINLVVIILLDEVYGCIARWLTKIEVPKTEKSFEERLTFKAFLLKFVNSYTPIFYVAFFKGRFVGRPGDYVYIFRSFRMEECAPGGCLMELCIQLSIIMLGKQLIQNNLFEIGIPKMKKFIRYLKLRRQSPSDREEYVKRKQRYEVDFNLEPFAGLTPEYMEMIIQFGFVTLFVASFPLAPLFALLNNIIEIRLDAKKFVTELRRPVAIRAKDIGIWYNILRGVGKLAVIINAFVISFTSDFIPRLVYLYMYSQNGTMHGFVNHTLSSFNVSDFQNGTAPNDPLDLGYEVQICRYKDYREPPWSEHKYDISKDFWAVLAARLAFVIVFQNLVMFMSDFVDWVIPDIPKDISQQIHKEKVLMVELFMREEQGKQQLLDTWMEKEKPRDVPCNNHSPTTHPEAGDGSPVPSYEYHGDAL
CRFBP-R2 block – antagonists of CRF-BP/CRF-R2 complex, primary screen, cell-based, HEK293, calcium dye fluorescence, uHTS. CRF-induced calcium fluorescence. AID 588475, 2011. inhibition, % at 11.8 µM. 350,000 tested, 0.59% active;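 active means inhibition of the ligand-induced calcium signal above about 50% at the single tested concentration, limit read from the data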
MPTP inh – mitochondrial permeability transition pore inhibitors, primary screen, biochemical, isolated mouse mitochondria, absorbance; Ca2+ swelling absorbance, 30 min; inhibition, % at 10 µM; 360,000 tested, 1.4% active; AID 602449, 2012;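 active means inhibition of 50% or more, scaled per plate between neutral and stimulator controls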
TMEM16A act – TMEM16A chloride channel activators or potentiators, primary screen, cell-based, HTS | 340,000 tested, 0.3% active | AID 623877, 2012 | HEK293 TMEM16A/YFP-H148Q/I152L, iodide quench fluorescence; active compounds read low | B-score at 10 µM;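 active means fluorescence-ratio B-score plate-corrected deviation score at least 3 library SD below zero, with starting fluorescence score within 5 deviations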;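 further: channel opened by trigger with iodide after compound preincubation; score built on the fluorescence ratio of max minus min over baseline; more negative score means more quench and so TMEM16A activation or potentiation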
CRFBP-R2 agonist – agonists of CRF-BP/CRF-R2 complex, primary screen, cell-based, HEK293, calcium dye fluorescence, uHTS | CRF-binding protein / CRF receptor 2 complex (human) | calcium dye fluorescence (FLIPR); percent of saturating CRF peptide response | activation, % at 13.2 µM | 350,000 tested, 0.46% active;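 active means activation of at least 50%, plus an integration ratio under a set limit after plate pattern correction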
TMEM16A reconf – TMEM16A chloride channel inhibitors, confirmation, cell-based, re-confirmation | shares compounds with ANO1 block | HEK293 TMEM16A/YFP-H148Q, iodide quench fluorescence; ionomycin added to raise cell calcium | inhibition, % at 10 µM | 2,300 tested, 39% active;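 active means mean duplicate percent inhibition, scaled so buffer wells are 0 and the reference blocker 100, over three buffer SD above buffer mean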
TMEM16A Ca cntr – calcium mobilization in TMEM16A/YFP HEK293 cells, confirmation, counter-screen for TMEM16A inhibitor project. shares compounds with ANO1 block. 2,300 tested, 2% active. calcium response (% of ionomycin), % at 10 µM. AID 652231, 2013. Fluo4 calcium mobilization;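 active means duplicate-averaged calcium signal over 20% of the ionomycin maximum, relative to buffer baseline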;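 further: each well's signal is peak minus trough fluorescence divided by its pre-addition baseline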
Parental YFP cnt – iodide YFP quench changes in parental YFP-HEK293, counter-screen for TMEM16A inhibitor project, cell-based; 2,300 tested, under 10 active; shares compounds with ANO1 block; ionomycin; YFP ratio F(max-min)/F0 at 10 µM; AID 652233, 2013;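 active means yellow fluorescent protein signal ratio exceeding the buffer control mean by over 5 SD of those controls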;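 further: ratio is mean of duplicate wells from kinetic YFP trace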
ClC-1 inh – ClC-1 chloride channel inhibition, selectivity assay for TMEM16A inhibitor project, cell-based, voltage-dependent ClC-1; shares compounds with ANO1 block; CHO ClC-1-YFP, iodide influx fluorescence quench; iodide control reads 0, buffer control 100; ratio percent, % at 10 µM; 2,300 tested, under 10 active;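 active means duplicate-mean ratio percent above the mean of iodide-only control wells, which defines zero, plus 5 of their SD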;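 further: higher percent means stronger block of ClC-1 iodide influx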
MPTP counter – fluorescence retest of MPTP screen hits in isolated mitochondria, single concentration; inhibition, % at 10 µM; shares compounds with MPTP inh; membrane potential, Rhodamine 123 fluorescence; 5,000 tested, 78% active; in the data active means inhibition above about 22%
A number is an active result; - = inactive; . = no result given.

SMILES	NR3A LBD binder	ANO1 block	CRFBP-R2 block	MPTP inh	TMEM16A act	CRFBP-R2 agonist	TMEM16A reconf	TMEM16A Ca cntr	Parental YFP cnt	ClC-1 inh	MPTP counter
CC(=O)c1cccc(NC(=O)NCc2ccc3c(c2)OCO3)c1	-	-	-	-	-	-	.	.	.	.	.
Cc1cccc(-c2nnc(NC(=O)c3ccc(N4C(=O)CCC4=O)cc3)s2)c1	-	-	-	-	-	-	-	-	-	-	.
O=C(CSc1ncnc2c1oc1ccccc12)N1CCCc2ccccc21	-	100	-	79.1	-	-	27.5%	-	-	-	72.0
CCCCOCCCNc1ncnc2c1[nH]c1ccccc12	-	100	-	92.5	-	-	56.0%	-	-	-	92.7
O=C(Nn1c(-c2ccncc2)nc2ccccc2c1=O)c1ccc(Br)cc1	-	-	-	-	-	-	.	.	.	.	.
Cc1ccc(OCCNC(=O)CNC(=O)c2ccc3c(c2)OCO3)cc1	-	-	-	-	-	-	.	.	.	.	.
Cc1cccc(NC(=O)Nc2nnc([C@H]3C[C@H](O)[C@@H](CO)O3)s2)c1	.	.	.	-	.	.	.	.	.	.	.
NC(=O)N=Nc1c(O)[nH]c2ccc([N+](=O)[O-])cc12	-	-	-	-	-	-	.	.	.	.	.
COc1ccccc1CN(C)C(=O)COC(=O)c1c(C)noc1C	-	.	-	-	-	-	.	.	.	.	.
O=C(Nc1ccc(OC(F)(F)F)cc1)N1CCN(c2ccnc3cc(Cl)ccc23)CC1	-	100	-	96.4	-	-	-	-	-	-	81.0
Cc1ccc(N2CC(C(=O)N3CCCCCC3)CC2=O)cc1 (stereo unspecified)	-	-	-	-	-	-	.	.	.	.	.
Cc1csc2ncnc(N3CCN(C(=O)Nc4ccc(OC(F)(F)F)cc4)CC3)c12	-	100	-	89.9	-	-	16.5%	-	-	-	89.3
CCOC(=O)c1ccc(NC(=S)NCCc2ccccc2F)cc1	10.6	100	-	78.0	-	-	20.0%	-	-	-	88.7
O=S(=O)(NCCNc1ncc(C(F)(F)F)cc1Cl)C(F)(F)F	-	100	-	81.0	-	-	35.0%	-	-	-	94.4
Cc1cc(NNC(=O)c2cccc(C(F)(F)F)c2)nc2c1c(C)nn2C	-	25	-	86.4	-	-	-	-	-	-	41.1
COc1ccccc1C1=NOC(Cn2c(NCC3CCCO3)nc3c2c(=O)n(C)c(=O)n3C)C1 (stereo unspecified)	-	-	-	-	-	-	-	-	-	-	.
CC(=O)c1cccc(NS(=O)(=O)c2ccc(-c3cnc(C4CC4)o3)cc2)c1	-	25	-	93.8	-	-	16.5%	-	-	-	94.0
Nc1nc2ccccc2n1C(=O)c1ccc(F)cc1	-	-	-	-	-	-	.	.	.	.	.
CCCCOc1ncnc2c1[nH]c1ccc(F)cc12	-	25	-	94.8	-	-	-	-	-	-	84.3
COc1ccc(S(=O)(=O)Nc2ccc3c(c2)C(=O)N([C@H](C)CO)C[C@H](C)[C@@H](CN(C)S(C)(=O)=O)O3)cc1	-	.	-	-	-	-	.	.	.	.	.
CC(C)(C)C(=O)Nc1ccccc1C(=O)NCCC(=O)Nc1ccccc1	-	-	-	-	-	-	.	.	.	.	.
COC(=O)c1ccc(CO/N=C/c2ccc(OC)cc2OC)cc1	-	-	-	-	-	-	.	.	.	.	.
O=[N+]([O-])c1ccc(O)c(-c2nc(-c3ccccc3)c(-c3cccs3)[nH]2)c1	29.8	25	-	91.0	-	-	67.0%	-	-	-	85.8
C/C(=N\NC(=O)c1cccc(Cl)c1)C1C(=O)c2ccccc2C1=O	-	100	85.0	88.6	-	-	-	-	-	-	85.3
O=C(c1ccc2ccccc2c1O)N1CCCCC1	.	.	-	-	.	-	.	.	.	.	.
SMILES	NR3A LBD binder	ANO1 block	CRFBP-R2 block	MPTP inh	TMEM16A act	CRFBP-R2 agonist	TMEM16A reconf	TMEM16A Ca cntr	Parental YFP cnt	ClC-1 inh	MPTP counter
COCCCN1C(=O)C(CC(=O)NC2CCCCC2)CC(C(=O)N2CCOCC2)=C1C (stereo unspecified)	.	.	-	-	.	-	.	.	.	.	.
N#C/C(=C\c1ccc(Sc2nc3ccccc3[nH]2)o1)c1ccccc1	-	100	-	93.3	-	-	22.0%	-	-	-	83.8
COc1ccc(S(=O)(=O)N2CCC(C(=O)N[C@@H](C)C(=O)NC3CCCC3)CC2)cc1	-	-	-	-	-	-	.	.	.	.	.
O=C(C1CCCCC1)N1CCN(c2ccnc3cc(Cl)ccc23)CC1	-	25	-	83.1	-	-	18.0%	-	-	-	43.1
O=C(/C=C/c1ccc(O)c(O)c1)NC(=O)c1ccccc1O	-	-	-	-	-	-	.	.	.	.	.
CC(CNC(=S)Nc1cc(F)cc(F)c1)CSc1ccc(Cl)cc1 (stereo unspecified)	10.4	25	-	97.1	-	-	43.5%	-	-	-	88.8
CCc1c(C)nc2ncnn2c1NCCc1ccc(OC)cc1	-	25	-	51.4	-	-	-	-	-	-	65.1
COCCn1c(SCc2csc(-c3ccccc3)n2)nc2ccccc21	-	100	-	70.3	-	-	24.0%	-	-	-	41.0
O=C(Nc1cc(Cl)cc(Cl)c1)c1cccc(OC(F)F)c1	25.5	100	-	95.6	-	-	43.0%	-	-	-	95.7
COc1cc(OC)c(NC(=S)Nc2cc(Cl)cc(Cl)c2)cc1Cl	26.7	100	-	104.0	-	-	18.5%	-	-	-	83.6
COc1ccc(NC(=O)c2cc(-c3cc(C)cc(C)c3O)n[nH]2)cc1Cl	35.6	100	-	94.9	-	-	-	-	-	-	63.2
COc1cc(/C=N/Nc2ccc([N+](=O)[O-])cn2)cc(OC)c1O	-	-	-	-	-	-	.	.	.	.	.
